Shown are actives, neighbours in structure and some others; about 6.3% of the full set was active somewhere.
Abs 340nm = compound light absorbance at 340 nm, profiling panel, artefact control, biochemical, MLSMR library, data from PS, PMK, MK assays. 65,000 tested, under 10 active. fold change at 10 µM. compound absorbance at 340 nm, fold over control;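 active means at 10 µM dose, initial 340 nm absorbance at least 2 fold that of control wells; inactive means change under 2 fold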;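 further: initial absorbance extrapolated from kinetic A340 decline of NADH oxidation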
Spn DPM-DC inh = S. pneumoniae DPM-DC inhibitors, primary screen, biochemical, PK/LDH-coupled NADH fluorescence; calls only at 10 µM; AID 556, 2006; 65,000 compounds, 0.49% hits; purified DPM-DC; diphosphomevalonate decarboxylase (Streptococcus pneumoniae D39);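 active means the 320 compounds with the highest percent inhibition in the single-dose primary screen, excluding strongly autofluorescent ones, cut at about 32% in these data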;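 further: kinetic rate of NADH fluorescence loss reporting ADP formed by the decarboxylase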
Spn MK inh = S. pneumoniae MK inhibitors, primary screen, biochemical, PK/LDH-coupled NADH absorbance. AID 555, 2006. purified MK, PK/LDH-coupled NADH absorbance 340 nm. mevalonate kinase [Streptococcus pneumoniae D39]. 65,000 compounds, 0.48% hits. inhibition, % at 10 µM;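 active means ranked among the strongest by inhibition in the single 10 µM screen, a fixed top-ranked set picked for dose follow-up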
Spn PMK inh = S. pneumoniae PMK inhibitors, primary screen, biochemical, mevalonate pathway, pilot trial included; purified PMK, PK/LDH-coupled NADH absorbance 340 nm; inhibition, % at 10 µM; 65,000 compounds, 0.49% hits;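 active means top-ranked compounds by inhibition in the single 10 µM screen, taking a fixed number of the strongest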;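 further: 0% = full reaction with DMSO carrier and 100% = background rate without enzyme reaction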
Fluor 339 460 = intrinsic fluorescence of library compounds, ex339/em460 – biochemical, MLSMR library, data from DPM-DC assay, artefact control, profiling panel; compound autofluorescence, ex339/em460 nm, NADH buffer; hits give high values; 1 = no-compound wells, NADH background; fluorescence fold increase at 10 µM; 65,000 compounds, 5.5% hits;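 active means at 10 µM, mean starting fluorescence two-fold or more over control wells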;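 further: signal is the first read of a kinetic run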
NADH enzymes = inhibitors of PK/LDH coupling enzymes, profiling panel, artefact control, biochemical, MLSMR library | coupled PK/LDH NADH assays, four targets | 65,000 compounds, 0.02% hits | AID 774, 2007 | IC50, µM (titrated, usually from 10 µM), without a hit: top-dose inhibition;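 active means single-dose screening hits from any of four coupled enzyme assays that gave an IC50 when retested across doses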;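 further: the DPM-DC format reads NADH fluorescence rather than 340 nm absorbance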
The depositor's hits bear a star; i = inactive; nt = not tested or not shown; + = active, no number.

SMILES | Abs 340nm | Spn DPM-DC inh | Spn MK inh | Spn PMK inh | Fluor 339 460 | NADH enzymes
Cc1[nH]c2ccc(Br)cc2c(=O)c1CN1CCCCC1 | 1.07 | i | 4.0 | 8.0 | 1.07 | 4.0%
CCN(CC)CCNC(=O)C1c2cc(OC)c(OC)cc2C(=O)N2CCc3ccccc3C12 (configuration not stated) | 1.02 | i | 1.0 | 1.0 | 1.14 | 1.0%
CCOc1ccc(CCNC(=O)C2CCCN(c3nn4c(=O)cc(C)nc4s3)C2)cc1 (configuration not stated) | 1.02 | i | 0.0 | 22.0 | 1.05 | 7.0%
COc1ccc(-c2cc(C(F)F)n3ncc(C(=O)N4CCN5CCCC5C4)c3n2)cc1 (configuration not stated) | 1.13 | nt | 13.0 | 5.0 | 3.56* | 9.0%
Cc1cccc(C)c1NC(=O)CSc1nnc(Cn2nnc(-c3ccccc3)n2)n1-c1ccccc1 | 0.98 | i | 5.0 | 3.0 | 1.03 | 3.0%
NC(=O)C1CCCNC1 (configuration not stated) | 0.98 | i | 0.0 | 13.0 | 1.01 | 4.0%
CCOC(=O)C1Cc2cc3c(cc2C1=O)CC(C(=O)OCC)C3=O (configuration not stated) | 1.09 | nt | 0.0 | 2.0 | 3.73* | 1.0%
N#Cc1nc(-c2cccs2)oc1NCc1ccco1 | 1.06 | nt | 4.0 | 0.0 | 2.25* | 2.0%
O=C(Nc1ccc(OC(F)(F)F)cc1)c1cnc2n(c1=O)CCS2 | 0.96 | i | 5.0 | 6.0 | 1.09 | 4.0%
CCCc1nc(-c2cc3ccc(C)cc3[nH]c2=O)no1 | 1.07 | nt | 7.0 | 6.0 | 2.23* | 7.0%
Cc1nc2ccccc2c(=O)n1N | 1.03 | i | 3.0 | 6.0 | 1.02 | 3.0%
Cn1c(=O)[nH]c(=O)c2c1nc(N1CCCCC1)n2CCCSc1nc2ccccc2s1 | 0.98 | i | 15.0 | 14.0 | 1.1 | 10.0%
COc1ccc(C(=O)CN2C(=O)C(C)(C)Oc3ccc(C(=O)N4CCCCCC4)cc32)cc1 | 1.02 | i | 5.0 | 13.0 | 1.03 | 8.0%
O=C(CCCc1nc(-c2ccccc2)no1)N1CCOCC1 | 1.01 | i | 6.0 | 9.0 | 1.17 | 5.0%
CCOC(=O)CC(=O)CSc1nc2c(c(C)c1C#N)CCC2 | 1.03 | i | 0.0 | 16.0 | 2.67* | 9.0%
Cn1c(=O)n(Cc2ccccc2)c(=O)c2c1nc(NCC1CCCO1)n2Cc1ccccc1 (configuration not stated) | 0.99 | i | 0.0 | 4.0 | 1.03 | 2.0%
CC(=O)Nc1ccc(S(=O)(=O)/N=C2\SCCN2S(=O)(=O)c2ccc(NC(C)=O)cc2)cc1 | 0.94 | i | 5.0 | 15.0 | 1.05 | 7.0%
CCOC(=O)c1ccc2[nH]c(C)cc(=O)c2c1 | 1.07 | nt | 5.0 | 2.0 | 2.08* | 4.0%
CN(C)C(=O)Nc1cnc2ccccc2c1 | 1.04 | + | 0.0 | 0.0 | 0.59 | 13.0%
Cn1c2ccc(F)cc2c2ncn(CCN3CCOCC3)c(=O)c21 | 1 | i | 9.0 | 12.0 | 1.71 | 6.0%
O=C(CN1CCCC1)Nc1ccc(-c2nc3cc(NC(=O)CN4CCCC4)ccc3o2)cc1 | 1.26 | nt | 14.0 | 9.0 | 3.71* | 12.0%
CCCOc1ccc2oc(=O)c3c(c2c1)CCCN3C(=O)CN1CCN(C(=O)c2ccco2)CC1 | 1.09 | i | 7.0 | 6.0 | 2.97* | 7.0%
CNS(=O)(=O)c1cccc(C(=O)OC2CCCCC2=O)c1 (configuration not stated) | 0.99 | i | 4.0 | 28.0* | 1.05 | 11.0%
COC(=O)c1[nH]c2cc(OC)ccc2c1NC(=O)CCN1CCCCC1 | 1.01 | i | 7.0 | 8.0 | 1.18 | 4.0%
CC(=O)NCCc1cc2ccc(C)c(C)c2[nH]c1=O | 1.06 | i | 0.0 | 4.0 | 1.31 | 2.0%
SMILES | Abs 340nm | Spn DPM-DC inh | Spn MK inh | Spn PMK inh | Fluor 339 460 | NADH enzymes
C=CCn1c(CCC(=O)O)ccc1-c1ccccc1 | 1.04 | i | 14.0 | 8.0 | 1.28 | 13.0%
CC(=O)Nc1c(-c2ccccc2)nc2ncccn12 | 1.1 | nt | 7.0 | 0.0 | 2.16* | 4.0%
Cc1cc(C)c(C#N)c(N2CCCC2)n1 | 1.09 | nt | 15.0 | 4.0 | 3.62* | 10.0%
O=S(=O)(NC1CCCC1)c1cccc(S(=O)(=O)N2CCC(n3nnc4ccccc43)CC2)c1 | 1.03 | i | 0.0 | 6.0 | 1.1 | 2.0%
CC(=O)Nc1nc(C)nc(C)c1C(C)=O | 1.04 | i | nt | 6.0 | 1.09 | 3.0%
CCOc1ccc(Nc2oc(-c3cccs3)nc2C#N)cc1 | 1.15 | nt | 3.0 | 0.0 | 3.04* | 2.0%
CCCCCn1c2nc3ccccc3nc2c2c(=O)n(CC(C)C)cnc21 | 0.96 | i | 5.0 | 2.0 | 1.71 | 7.0%
Cc1ccc(C2Nc3ccccc3C(=O)N2Cc2ccco2)cc1 (configuration not stated) | 1.02 | nt | 8.0 | 6.0 | 3.96* | 7.0%
O=C1CCNc2cc3ccccc3cc21 | 1.01 | nt | 9.0 | 0.0 | 2.02* | 3.0%
Cc1cc(=O)oc2cc(OCC(=O)NCCCN3CCOCC3)ccc12 | 1.08 | i | 7.0 | 5.0 | 1.84 | 8.0%
Cc1ccc(-c2csc3n[nH]c(=S)n23)cc1 | 1.02 | i | 88.0* | 2.0 | 1.04 | 31.0%
Cc1cc(N2CCCCC2)n2nc(C)c(-c3ccccc3)c2n1 | 1.02 | i | 8.0 | 9.0 | 1.95 | 9.0%
O=C(CC1NCCNC1=O)OCCCc1ccccc1 (configuration not stated) | 1.05 | i | 2.0 | 2.0 | 1.09 | 1.0%
O=C(CSc1nnc(COc2ccc3c(c2)CCCC3)o1)Nc1ccc(F)cc1 | 1.02 | i | 9.0 | 0.0 | 1.03 | 3.0%
C=CCNc1ncnc2c1[nH]c1ccc(C)cc12 | 1.02 | nt | 8.0 | 2.0 | 3.99* | 5.0%
O=C(Nc1cccc(NS(=O)(=O)c2ccc(S(=O)(=O)NC3CC3)cc2)c1)c1ccccn1 | 1.04 | i | 6.0 | 0.0 | 1.1 | 2.0%
COc1ccc(OC)c(NC(=O)CNC(=O)Cn2ccc3ccccc3c2=O)c1 | 1.07 | i | 6.0 | 30.0* | 1.19 | 14.0%
CCCCn1cnc2c(c1=O)c1nc3ccccc3nc1n2Cc1ccc2c(c1)OCO2 | 1.01 | nt | 2.0 | 0.0 | 2.27* | 1.0%
